A short description of test [1]: A CellTox Green Cytotoxicity Assay to monitor cytotoxicity in HEK293 cells - 40 hour (AID 1224871). Note: nearly all actives have a fitted effect of over 45% in size. The essentials: (§1)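 Read-out: fluorescence of a cell-impermeant cyanine dye staining DNA of dead cells, proportional to cytotoxicity. HEK293, 600 cells/well with reagent, compound (23 nL DMSO) added after 5 h; reads at 0, 8, 16, 24, 32, 40 h.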
Test [2] can be described thus: qHTS RealTime-Glo MT Cell Viability Assay in HEK293 cells - 16 hour (AID 1224872). Note: top concentration of the series differs between compounds; nearly all actives have a fitted effect of over 50% in size. The essentials: (§2)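 Luminescence generated by NanoLuc from substrate produced by living HEK293 cells served as the viability signal. Each value reflects the reading at its stated time point during continuous 40 h compound exposure at 37 C.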
On the technique in general: Quantitative high-throughput screening tests each substance at several concentrations.

Test [3] in a line: qHTS RealTime-Glo MT Cell Viability Assay in HepG2 cells - 8 hour (AID 1224873). Note: nearly all actives have a fitted effect of over 55% in size. The essentials: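 Real-time viability: cells seeded at 600 per well together with NanoLuc and cell-permeant prosubstrate, compounds added after 5 h incubation. Luminescence tracked at 0, 8, 16, 24, 32 and 40 h of exposure.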
Test [4] is described as follows: qHTS RealTime-Glo MT Cell Viability Assay in HEK293 cells - 40 hour (AID 1224874). Note: nearly all actives have a fitted effect of over 50% in size. The note with it: RealTime-Glo luminescence; max response: stronger effect = lower value. The essentials: (§3)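 Luminescence readout at each listed time point; HEK293, 600 cells/well, RealTime-Glo MT reagent added with cells; compounds pinned (23 nL in DMSO) after 5 h at 37 C; continuous culture at 37 C.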

Test [5] can be described thus: A CellTox Green Cytotoxicity Assay to monitor cytotoxicity in HEK293 cells - 24 hour (AID 1224875). Note: series mostly up to about 77 µM; nearly all actives have a fitted effect of over 45% in size. The essentials:
as §1

The nature of test [6]: A CellTox Green Cytotoxicity Assay to monitor cytotoxicity in HepG2 cells - 16 hour (AID 1224876). Note: nearly all actives have a fitted effect of over 45% in size. The essentials:
(§4)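 HepG2, 600 cells/well premixed w/ CellTox Green; 5 h settle, 37 C/5% CO2; pintool cpd add (DMSO); 37 C, 40 h; fluorescence read at 0, 8, 16, 24, 32, 40 h.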

Test [7] in a line: qHTS RealTime-Glo MT Cell Viability Assay in HepG2 cells - 32 hour (AID 1224877). Note: nearly all actives have a fitted effect of over 55% in size. The essentials:
(§5)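 Tox21 10K library screened in qHTS format on HepG2 cells carrying RealTime-Glo reagents. Compounds were added after a 5 h preincubation, and the luminescent signal from continuous culture was measured repeatedly during 40 h treatment.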

Test [8] can be described thus: A CellTox Green Cytotoxicity Assay to monitor cytotoxicity in HepG2 cells - 24 hour (AID 1224878). Note: nearly all actives have a fitted effect of over 45% in size. Note: potency is the fitted concentration of half-maximal effect. The essentials:
as §4

The nature of test [9]: A CellTox Green Cytotoxicity Assay to monitor cytotoxicity in HepG2 cells - 40 hour (AID 1224879). Note: nearly all actives have a fitted effect of over 40% in size. Note: potency is the fitted concentration of half-maximal effect. The essentials:
as §4

Test [10] can be described thus: qHTS RealTime-Glo MT Cell Viability Assay in HEK293 cells - 0 hour (AID 1224880). The essentials:
as §3

Test [11] in a line: A CellTox Green Cytotoxicity Assay to monitor cytotoxicity in HEK293 cells - 32 hour (AID 1224881). Note: nearly all actives have a fitted effect of over 40% in size. The essentials: as §1
Test [12] can be described thus: A CellTox Green Cytotoxicity Assay to monitor cytotoxicity in HepG2 cells - 0 hour (AID 1224882). Note: nearly all actives have a fitted effect of over 35% in size. The essentials: as §4
Test [13] in a line: A CellTox Green Cytotoxicity Assay to monitor cytotoxicity in HepG2 cells - 32 hour (AID 1224883). Note: nearly all actives have a fitted effect of over 50% in size. Note: potency is the fitted concentration of half-maximal effect. The essentials:
as §4

Test [14] can be described thus: A CellTox Green Cytotoxicity Assay to monitor cytotoxicity in HEK293 cells - 8 hour (AID 1224884). Note: nearly all actives have a fitted effect of over 35% in size. Note: potency is the fitted concentration of half-maximal effect. The essentials: as §1
Test [15] is described as follows: qHTS RealTime-Glo MT Cell Viability Assay in HepG2 cells - 16 hour (AID 1224885). Note: nearly all actives have a fitted effect of over 50% in size. The essentials:
as §5

A short description of test [16]: qHTS RealTime-Glo MT Cell Viability Assay in HEK293 cells - 24 hour (AID 1224886). The essentials:
as §2

Test [17] is described as follows: A CellTox Green Cytotoxicity Assay to monitor cytotoxicity in HEK293 cells - 16 hour (AID 1224888). Note: nearly all actives have a fitted effect of over 35% in size. The essentials:
as §1

The nature of test [18]: qHTS RealTime-Glo MT Cell Viability Assay in HepG2 cells - 0 hour (AID 1224889). Note: nearly all actives have a fitted effect of over 50% in size. The essentials: as §5
Test [19] can be described thus: A CellTox Green Cytotoxicity Assay to monitor cytotoxicity in HepG2 cells - 8 hour (AID 1224890). Note: nearly all actives have a fitted effect of over 45% in size. The essentials: as §4
Test [20] in a line: qHTS RealTime-Glo MT Cell Viability Assay in HEK293 cells - 8 hour (AID 1224887). The essentials: as §3

Values joined by “and” are separate entries in the source; they are usually repeats but may differ in a detail not shown here. Equal values may be shown once. Records with an inconclusive call do not appear. Some structures have more than one record in an assay (separate samples or runs), and their calls can disagree. Active and inactive are the calls of the source. Calls come from the whole dose curve; as a rule, active = well fitted curve in the direction sought with a large enough effect in the repeat runs; inconclusive = weak or mixed curves; inactive = no such curve, though single readings can be large; an effect the other way counts as inactive or inconclusive.
% is set by controls: 0 for no effect and ±100 for the full control effect.

With `COc1ccccc1O`, the Potency entry in [1], in [2], in [5], in test [6], in [8] and in test [9] was “inactive” throughout. Moreover, the Potency result in [10], in test [11], in test [12], in [13], in test [14] and in [15] was “inactive” throughout. Besides, the Potency result in test [16], in test [17], in [18] and in test [19] was “inactive” in each case. Moreover, the compound was called inactive in test [3] and in test [7]. Besides, the max response in [4] was 18.7% (inactive) and 1.57% (inactive) and 2.8% (inactive).

Regarding `Cn1cnc2c1c(=O)[nH]c(=O)n2C`, the Potency entry in [1], in [2], in [5], in [6], in test [8] and in [9] was “inactive” in each case. Further, the Potency result in test [10], in [11], in test [12], in test [13], in [14] and in [15] was “inactive” in each case. Also, the Potency entry in test [16], in test [20], in [17], in test [18] and in test [19] was “inactive” in each case. Also, the result in test [3] and in test [7] was inactive. For the same compound, the max response in [4] is 8.97% (inactive) and 7.21% (inactive).

Turning to `CCOCCO`, the Potency result in test [1], in [2], in test [5], in test [6], in [8] and in [9] was “inactive” each time. Also, the Potency result in test [10], in [11], in [12], in test [13], in test [14] and in test [15] was “inactive” throughout. Also, the Potency entry in [16], in [20], in [17], in test [18] and in test [19] was “inactive” in each case. The compound was classed as inactive in test [3] and in test [7]. In test [4], the max response was 1.5% (inactive) and 7.11% (inactive).

On to `COC1=CC(=O)C[C@@H](C)[C@]12Oc1c(Cl)c(OC)cc(OC)c1C2=O`, for which the Potency entry in test [1], in [2], in test [5], in test [6], in [10] and in [11] was “inactive” in each case. Also, the Potency result in [12], in test [15], in test [16], in test [20], in [17] and in test [18] was “inactive” each time. For the same compound, in test [19], the Potency result was “inactive”. In addition, the compound was classed as inactive in test [3] and in test [7]. For the same compound, in test [4], the max response is -25.7% (inactive). The Potency was 38.6 µM (active) and inactive in test [8]; 24.3 µM (active) and 21.9 µM (active) and 26.8 µM (active) in test [9]; 34.4 µM (active) in [13]; 24.3 µM (active) and inactive in test [14].

On to `CCCCNC(=O)NS(=O)(=O)c1ccc(N)cc1`, for which the Potency result in test [1], in test [2], in test [5], in test [6], in [8] and in [9] was “inactive” throughout. The Potency result in test [10], in test [11], in test [12], in test [13], in test [14] and in test [15] was “inactive” each time. Also, the Potency result in test [16], in test [20], in test [17], in test [18] and in test [19] was “inactive” each time. The call in [3] and in [7] was inactive. In test [4], the max response is 3.02% (inactive) and 10% (inactive).

Turning to `C=C(C)OC(C)=O`, the Potency entry in test [1], in test [2], in [5], in test [6], in test [8] and in [9] was “inactive” each time. In addition, the Potency result in [10], in test [11], in [12], in test [13], in test [14] and in [15] was “inactive” in each case. Further, the Potency result in [16], in test [20], in test [17], in test [18] and in [19] was “inactive” each time. In addition, the outcome in [3] and in test [7] was inactive. In addition, the max response in test [4] is 5.33% (inactive) and 0.384% (inactive).

For the compound `CCCCC/C(C=O)=C\c1ccccc1`, the Potency entry in test [1], in [2], in [5], in test [6], in test [8] and in test [9] was “inactive” each time. Besides, the Potency result in [10], in test [11], in [12], in test [13], in test [14] and in test [15] was “inactive” in each case. For the same compound, the Potency result in [16], in [20], in test [17], in test [18] and in [19] was “inactive” in each case. The compound was classed as inactive in [3] and in test [7]. Also, the max response in test [4] is -12% (inactive) and 4.41% (inactive) and 0.735% (inactive).

Take `CN(C)C=O`: the Potency entry in [1], in test [2], in test [5], in test [6], in test [8] and in test [9] was “inactive” each time. In addition, the Potency result in test [10], in [11], in test [12], in test [13], in test [14] and in test [15] was “inactive” in each case. Also, the Potency result in test [16], in [20], in [17], in test [18] and in [19] was “inactive” throughout. Further, the outcome in test [3] and in test [7] was inactive. Besides, in [4], the max response was 2.24% (inactive) and 2.36% (inactive).

On to `CC(=O)Oc1ccccc1C(=O)O`, for which the Potency entry in test [1], in [2], in test [5], in [6], in test [8] and in [9] was “inactive” throughout. The Potency entry in [10], in test [11], in [12], in test [13], in test [14] and in test [15] was “inactive” in each case. Besides, the Potency entry in [16], in test [20], in test [17], in test [18] and in test [19] was “inactive” in each case. Moreover, the compound was classed as inactive in test [3] and in test [7]. Also, the max response in [4] is -0.0178% (inactive) and 14.7% (inactive) and 2.62% (inactive).

On to `COc1ccc(O)cc1`, for which the Potency entry in test [1], in test [2], in test [5], in [6], in test [8] and in test [9] was “inactive” each time. The Potency result in [10], in test [11], in test [12], in test [13], in test [14] and in test [15] was “inactive” each time. Moreover, the Potency result in [16], in test [20], in test [17], in [18] and in test [19] was “inactive” in each case. Besides, the result in test [3] and in test [7] was inactive. In addition, in test [4], the max response is -25.5% (inactive) and -26.5% (inactive) and -24.7% (inactive).

For the compound `CCN1CCCC1=O`, the Potency entry in test [1], in test [2], in test [5], in test [6], in test [8] and in test [9] was “inactive” in each case. Besides, the Potency entry in [10], in test [11], in test [12], in test [13], in [14] and in test [15] was “inactive” throughout. For the same compound, the Potency result in test [16], in test [17], in [18] and in test [19] was “inactive” in each case. Further, the outcome in test [3] and in [7] was inactive. For the same compound, the max response in [4] was 0.414% (inactive) and 1.37% (inactive).

Regarding `COC(=O)C1CCC(C(=O)OC)CC1` (configuration not stated), the Potency entry in [1], in [2], in [5], in test [6], in test [8] and in test [9] was “inactive” each time. The Potency result in test [10], in [11], in test [12], in test [13], in test [14] and in test [15] was “inactive” in each case. Also, the Potency entry in test [16], in test [17], in test [18] and in test [19] was “inactive” throughout. In addition, the outcome in test [3] and in test [7] was inactive. Also, the max response in test [4] is 7.05% (inactive) and -2.3% (inactive) and 3.36% (inactive).

For the origin of these results see PubChem BioAssay (Tox21).
